Consider 32 compounds from PubChem BioAssay (EPA / NIEHS).

The source made the active and inactive calls. How the source made its calls: active means hit-call score of the fitted dose curve at least 0.9, where 1 is the maximum; inactive means score below 0.9.

Chain of Retinoic acid receptor alpha (Homo sapiens) (P10276 whole entry, looked up): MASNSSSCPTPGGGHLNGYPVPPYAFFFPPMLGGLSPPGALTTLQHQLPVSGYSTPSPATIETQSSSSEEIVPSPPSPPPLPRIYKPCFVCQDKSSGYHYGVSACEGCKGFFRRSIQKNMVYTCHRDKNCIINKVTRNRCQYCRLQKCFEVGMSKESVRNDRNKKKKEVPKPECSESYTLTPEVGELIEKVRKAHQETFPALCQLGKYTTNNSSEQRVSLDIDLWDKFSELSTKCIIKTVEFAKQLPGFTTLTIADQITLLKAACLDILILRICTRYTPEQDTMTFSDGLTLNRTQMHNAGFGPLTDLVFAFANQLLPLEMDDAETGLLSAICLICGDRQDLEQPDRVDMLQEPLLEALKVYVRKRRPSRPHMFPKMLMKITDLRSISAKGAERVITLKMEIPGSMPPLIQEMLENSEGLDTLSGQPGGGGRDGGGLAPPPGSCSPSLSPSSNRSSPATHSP

The experiment has as its target Retinoic acid receptor alpha (Homo sapiens) (UniProt P10276). Put plainly: ATG_DR5_RAR_CIS: Attagene CIS-FACTORIAL HepG2 Assay for human Retinoic Acid Receptor Alpha (RARE), DR5 submotif (AID 2282934).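 On AC50: reporter responds to endogenous RAR alpha beta and gamma in HepG2 not RARA alone.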 Particulars: HepG2 Attagene cis-factorial RARE DR5 reporter, mRNA; actives raise or lower the signal. In short, it runs like this:
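Transfected HepG2 reporter cells are exposed to chemicals for 24 h. Then RNA is extracted and the DR5 element reporter transcript is measured by RT-PCR and capillary electrophoresis, with bidirectional curve fitting relative to DMSO.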
As to `CCc1c(Br)c(Br)c(Br)c(Br)c1Br`, the AC50 was 16.4 µM (active).
In the case of `O=C(CC(=O)C(F)(F)C(F)(F)F)C(F)(F)F`, the outcome was inactive.
Turning to `CCC(=O)OCCc1ccccc1`, the compound was called inactive.
Take `FC(F)(F)C(F)(F)C(F)(F)C(F)(F)C(F)(F)C(F)(F)CCS`: the outcome was inactive.
On the same count and under the same terms, the result for `O=C(O)C(F)(OC(F)(F)C(F)(OC(F)(F)C(F)(F)C(F)(F)F)C(F)(F)F)C(F)(F)F` (configuration not stated) reads “inactive”.
On the same count and under the same terms, the result for `Cc1cc(C)cc(O)c1` reads “inactive”; that for `CN(C)Cc1ccccc1O`, “inactive”.
Consider `CC(CCl)OP(=O)(OC(C)CCl)OC(C)CCl` (configuration not stated), for which the compound was called inactive.
Same read-out and setting: the result for `Cc1cccc(N(C)C)c1` reads “inactive”; that for `Cc1ccc(S(=O)(=O)OCC(F)(F)C(F)(F)C(F)(F)C(F)(F)C(F)(F)C(F)F)cc1`, “inactive”.
On to `C=CC(=O)OCC(F)(F)C(F)(F)C(F)(F)C(F)(F)COC(=O)C=C`, for which the concentration at half-maximal activity (AC50) was 60.6 µM (active).
On to `O=C(O)C(F)(F)C(F)(F)C(F)(F)C(F)(F)F`, for which the compound was classed as inactive.
With `FC(F)(I)C(F)(F)C(F)(F)C(F)(F)I`, the call was inactive.
`O=C(OCCOCCOCCOC(=O)c1ccccc1)c1ccccc1`: the outcome was inactive.
Consider `CC(C)=CCCC(C)CCOC(=O)C(C)C` (configuration not stated), for which the result was inactive.
On the same count and under the same terms, for `CCCCOCCOCCOC(=O)CCCCC(=O)OCCOCCOCCCC` the value was “inactive”.
For `CC(Cc1ccc(O)c(O)c1)C(C)Cc1ccc(O)c(O)c1` (configuration not stated), the outcome was inactive.
On to `c1ccc(B(c2ccccc2)c2ccccc2)cc1`, for which the result was inactive.
On the same count and under the same terms, for `COC(=O)C1CCC(C(=O)OC)CC1` (configuration not stated) the value was “inactive”; for `FC(F)(F)C(F)(F)CNCC(F)(F)C(F)(F)F`, “inactive”.
In the case of `C=CC(=O)OCC(F)(F)C(F)(F)C(F)(F)C(F)(F)C(F)(F)C(F)(F)C(F)(F)F`, the AC50 was 12.1 µM (active).
Regarding `NC(=O)C(F)(F)C(F)(F)C(F)(F)C(F)(F)F`, the outcome was inactive.
Consider `FC(F)(F)C(F)(F)C(F)(F)C(F)(F)C(F)(F)CCI`, for which the compound was classed as inactive.
In the case of `CCN(CC)c1ccc2c(C)cc(=O)oc2c1`, the call was inactive.
On to `CCCCCCCCCCCCCCCC[N+](C)(C)Cc1ccccc1`, for which the call was inactive.
Consider `Nc1ccc([N+](=O)[O-])cc1O`, for which the result was inactive.
Same read-out and setting: for `FC(F)(F)C(F)(F)C(F)(F)C(F)(F)C(F)(F)C(F)(F)C(F)(F)C(F)(F)CCS` the value was “inactive”; for `OC[C@@H](O)[C@@H](O)[C@H](O)[C@@H](O)CO`, “inactive”.
Turning to `C(=C(c1ccccc1)c1ccccc1)c1ccccc1`, the result was inactive.
The same measure, in the same setting: the result for `C=CC/C=C/C/C=C/C/C=C/C` reads “inactive”; that for `OCCCC(F)(F)C(F)(F)C(F)(F)C(F)(F)C(F)(F)C(F)(F)C(F)(F)F`, “inactive”.
Same read-out and setting: for `c1ccc(-c2ccccc2-c2ccccc2)cc1` the value was “inactive”.
